Data reported in PubChem BioAssay AID652039 (The Scripps Research Institute Molecular Screening Center, 2013).
The whole screen tested about 370,000 compounds, of which about 3,300 (0.89%) were called active. Shown is part of a subset that was picked to be rich in actives. A number with no mark means an inactive call.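 How the source made its calls: active means activation above the mean of all tested compounds plus 3 SD, computed per campaign excluding outliers beyond control limits (cut at about 13% in these data); inactive means the rest.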

What follows are compounds tested against Kallikrein-7 (Homo sapiens) (UniProt P49862) (assay: proKLK7 zymogen activators, primary screen, biochemical, fluorescence intensity (AID 652039)). Settings: purified proKLK7, EDANS-DABCYL substrate fluorescence; at 7 µM; stronger effect = higher value; 100% is mature enzyme control, 0% vehicle.
Kallikrein-7 (Homo sapiens), sequence (P49862 whole entry, looked up): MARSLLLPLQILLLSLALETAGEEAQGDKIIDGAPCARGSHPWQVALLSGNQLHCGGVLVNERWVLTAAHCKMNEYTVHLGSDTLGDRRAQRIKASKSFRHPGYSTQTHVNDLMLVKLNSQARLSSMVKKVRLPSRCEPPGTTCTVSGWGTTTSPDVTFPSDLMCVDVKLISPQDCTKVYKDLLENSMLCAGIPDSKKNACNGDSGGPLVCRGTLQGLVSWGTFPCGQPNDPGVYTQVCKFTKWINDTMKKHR
`C#CCN([C@H](C(=O)OC)C(C)CC)S(=O)(=O)c1ccccc1Br` (stereo partly drawn) gave an activation of 0.19%. With `O=C(NCCO)c1cccc(-c2cccc3nccn23)c1` the activation was 1.32%. `O=C1CC[C@@H](COc2ccc3[nH]cc(-c4ccccc4)c3c2-c2ccccc2)N1` was tested, and the activation was -1.38%. Compound `CC(=O)N1C(=O)C2(Nc3ccccc3N2)c2ccccc21` has an activation of -5.83%. For `COc1ccc(C(=O)OCCN(C)C2CN(Cc3cn(Cc4cccc(C)c4)nn3)S(=O)(=O)C2)cc1OC` (stereo not drawn), the activation was 0%. For `Cc1cc(C)c2c(NC(=O)C3CC3)nn(C)c2n1`, the activation was -0.27%. `CCOC(=O)c1ccc(N2C(=O)CC(N(C)Cc3ccccc3)C2=O)cc1` (stereo not drawn) showed an activation of 0.66%. In the case of `CCOc1ccc(N(CC(=O)Nc2c(C)n(C)n(-c3ccccc3)c2=O)S(=O)(=O)c2ccc(Cl)s2)cc1`, the activation is reported as -0.38%. Work on `Cc1ccc(C(=O)c2coc3ccc(O)c(CN(C)C)c23)cc1` yielded an activation of 0.08%. `COC(=O)[C@]12C[C@H](CC(=O)NCCc3ccccc3OC)C(=O)N(Cc3ccco3)C1=C[C@H](C(C)C)O[C@@H]2C1CC1` showed an activation of 0.66%. Work on `Cc1cc2nc(C(F)(F)F)cc(-c3cccs3)n2n1` yielded an activation of -1.33%. With `O=C(c1cccc(N2CCCC2=O)c1)N1CCOCC1` the activation was -0.32%. With `CC1(C)Oc2ccc3ccc(=O)oc3c2/C(=N/O)C1=O` the activation was 206% (active). Work on `Cc1cccc(C)c1NC(=O)COC(=O)c1c(C)nn(-c2ccccc2)c1C` yielded an activation of 0.05%. With `Cc1c[nH]c2cccc(-c3ccc(Cl)cc3)c12` the activation was 0.5%. `CN(C)Cc1c(O)ccc2c(=O)c(-c3ccccc3Cl)coc12` was tested, and the activation was 40.3% (active). With `Cc1cc(=O)oc2c3c(cc(OCC(=O)NCCC(=O)N[C@@H](C)C(=O)O)c12)OC(C)(C)CC3` the activation was 47.4% (active). For `COC(=O)c1cnn2c(C(F)(F)F)cc(-c3ccco3)nc12`, the activation was 23.1% (active). Work on `CCCCNC(=O)C[C@H]1C[C@@]2(C(=O)OC)C(=C[C@H](COCc3ccccc3)O[C@@H]2C)N(Cc2ccc(Cl)cc2Cl)C1=O` yielded an activation of -0.06%. For `COC(=O)C1CN(CCc2ccccc2)CCS(=O)(=O)N1Cc1cccc(Cl)c1` (stereo not drawn), the activation was -0.14%. `CCCc1nnc(NC(=O)CCC(=O)N2CCN(S(=O)(=O)c3ccc(OC)cc3)CC2)s1` was tested, and the activation was -0.03%. For `CN(C)C(=O)c1coc2nc3ccccc3nc12`, the activation was 39.4% (active). `COc1ccc(C)cc1N(C)C(=O)c1coc(=O)c2ccccc12` gave an activation of 0.1%. For `CN(C)C(=O)c1cc(Br)ccc1Cl`, the activation was -0.57%. For `C=CCN(C)CC#Cc1ccccc1`, the activation was -0.36%. `CCCCCN1CCCCC(NC(=O)C(C)CCC)C1=O` (stereo not drawn) was tested, and the activation was 0.5%. `O=C(CNS(=O)(=O)c1ccccc1F)N1CCN(c2ccccn2)CC1` gave an activation of -0.03%. With `CCCCN(C)CCCNC(=O)c1cc(-c2cccs2)nc2ccccc12` the activation was 47.9% (active). Work on `CN(C)CCNC(=O)c1ccc(Cl)c2cc3ccccc3nc12` yielded an activation of 6.31%. `CCOc1ccccc1-c1cc(C(=O)N/N=C(\C)c2cccnc2)c2ccccc2n1` gave an activation of -4.03%. In the case of `O=C(NCCCN1CCOCC1)c1cnn2c(-c3ccccc3)cc(-c3ccccc3)nc12`, the activation is reported as -3.01%. `O=C(NNC(=O)c1cc(-c2ccccc2Cl)nc2ccccc12)c1csc(N2CCOCC2)n1` gave an activation of -0.59%. `O=C(NCCN1CCOCC1)c1cc(-c2cccs2)nc2ccccc12` was tested, and the activation was 18.3% (active). Work on `COc1cc(/C=C/C(=O)OCC(=O)N2CCOCC2)ccc1OCC#N` yielded an activation of 3.33%. Work on `C[C@@H]1COc2cccc(N3CCCC3)c2S(=O)(=O)N1C` yielded an activation of 0.38%. In the case of `O=C(NCc1ccc(Cl)cc1)C1CCCN(c2nc3ccccc3o2)C1` (stereo not drawn), the activation is reported as 0.03%. For `Cn1cccc1/C=N/NC(=O)CNc1cccc2ccccc12`, the activation was 22.8% (active). For `Nn1c(SCC(=O)N2c3ccccc3Sc3ccccc32)nnc1-c1n[nH]c2c1CCC2`, the activation was 0.49%. In the case of `CCCC[C@H](C(=O)N(CC)c1ccccc1)[C@@H](O)c1ccc2ccccc2c1`, the activation is reported as 0.3%. With `COc1ccc(N2CCN(CCNS(=O)(=O)c3ccc([N+](=O)[O-])cc3)CC2)cc1` the activation was -0.14%. Work on `Cc1ccc(NC(=O)Nc2cc(C)nn2-c2ccccc2)cc1` yielded an activation of 0.53%. With `COc1cccc(C(=O)Nc2cc3c(cc2Br)OCCCO3)c1` the activation was -0.41%. For `COc1ccc(CN(CCN2CCOCC2)C(=O)c2ccc(C)cc2)cc1OC`, the activation was 0.42%. For `CCOc1ccccc1NC(=O)NC1CCCCCCC1`, the activation was 0.05%. Work on `CC(=O)O[C@@]1(C(C)=O)CCC2[C@H]3C=C(C)C4=CC(=O)CC[C@@]4(C)C3CC[C@]21C` (stereo partly drawn) yielded an activation of 0.5%. With `COc1ccc2nc(Nc3nc4cc5c(cc4s3)OCCO5)sc2c1` the activation was 17.3% (active). `COc1ccc(-c2cc(=O)oc3cc(OCC(=O)N(C)C4CCS(=O)(=O)C4)ccc23)cc1` (stereo not drawn) gave an activation of -0.13%. With `CC(C)c1ccc(C(=O)OC2CCOC2=O)cc1` (stereo not drawn) the activation was -0.06%. `COc1cc(Cl)c(C)cc1NC(=O)COC(=O)c1cc(SC)ccc1Cl` showed an activation of -0.31%. Compound `O=C(c1cccc(C(F)(F)F)c1)N1CC[C@H]2[C@H](CCCN2Cc2cc(F)cc(F)c2)C1` has an activation of 0.19%. Compound `CCOC(=O)[C@]12CCCC3=C1N(CCC3)C(=O)[C@@H](CC(=O)NCc1cccs1)C2` has an activation of -0.54%. `O=C(NCc1cccnc1)c1ccc2nc([C@@H]3O[C@H](CO)[C@H](O)[C@H](O)[C@H]3O)[nH]c2c1` was tested, and the activation was -0.29%. `CCOC(=O)C1CCCN(C(=O)c2cccc(S(=O)(=O)N3CCOCC3)c2)C1` (stereo not drawn) was tested, and the activation was -0.32%.
